Assay outcomes deposited in PubChem BioAssay by several laboratories.
EP2 mod: EP2 receptor modulators, cAMP readout, primary screen, cell-based, HTRF cAMP, PGE2 stimulation | 0.83% of 260,000 active | AID 940, 2007 | induction, % at 25 µM | EP2-expressing cells, cAMP HTRF FRET, PGE2 co-stimulation;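 active = compounds whose cAMP rise, as percent of the full-agonist control response, exceeds 60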;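 note: rat C6 glioma line stably carrying human EP2 under a CMV promoter; the protocol text gives 20 µM as final concentration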
Target sequence (P43116 whole entry, looked up): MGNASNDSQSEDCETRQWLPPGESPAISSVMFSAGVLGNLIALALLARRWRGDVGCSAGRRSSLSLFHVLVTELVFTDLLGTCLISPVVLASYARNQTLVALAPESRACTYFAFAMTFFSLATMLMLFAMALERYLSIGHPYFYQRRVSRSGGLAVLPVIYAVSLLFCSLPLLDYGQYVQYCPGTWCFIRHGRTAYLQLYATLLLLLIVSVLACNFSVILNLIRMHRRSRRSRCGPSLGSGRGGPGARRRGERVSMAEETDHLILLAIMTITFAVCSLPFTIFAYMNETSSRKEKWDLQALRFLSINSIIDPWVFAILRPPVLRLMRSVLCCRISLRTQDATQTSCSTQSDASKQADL
Calpain2 inh: inhibitors of pig calpain II, primary screen, biochemical, fluorogenic peptide substrate, 1536-well; purified calpain II, 30 min; inhibition, % at 16 µM; 0.37% of 220,000 active;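 active = inhibition above about 50%, limit read from the data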
HMGR II inh: inhibitors of E. faecalis class II HMGR, primary screen, biochemical, Enterococcus faecalis. purified E. faecalis HMGR, NADPH absorbance 340 nm kinetic. inhibition, % at 10 µM. 0.41% of 190,000 active;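 active = inhibition above a set limit, the median over all tested compounds plus 3 SD, cut at about 9.5% in these data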;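 note: enzyme runs in reverse so mevalonate oxidation gives rising NADPH absorbance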
PGE2 EP2 inh: human EP2 receptor antagonists, primary screen, TR-FRET cAMP, C6 glioma cells; Prostaglandin E2 receptor EP2 subtype (Homo sapiens), P43116; 0.52% of 260,000 active; inhibition, % at 25 µM; C6 glioma cells expressing human EP2; cells stimulated with saturating PGE2;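 active = percent inhibition above 40 after rounding to a whole number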;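 note: rat C6 glioma host cells with rolipram phosphodiesterase inhibitor present; the protocol text gives 20 µM as final concentration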
Furin inhibitor: human furin inhibitors, primary screen, biochemical, fluorescence intensity. P09958. purified furin, fluorogenic substrate cleavage. inhibition, % at 20 µM or 30 µM. 0.061% of 220,000 active; in the data active = inhibition above about 25%
Large screens that a line does not name were inactive; ! = not active in a repeat. Rows were chosen to be rich in hits. Some 1.9% of all compounds tested hit in one or more screens of this group.

Cn1c(=O)[nH]c(=O)c2[nH]c(N(Cc3ccccc3)Cc3ccccc3)nc21	Calpain2 inh 65
COc1ccccc1NC(=O)COC(=O)/C=C/c1ccccc1[N+](=O)[O-]	none
COc1ccc(CN(Cc2cccn2C)S(=O)(=O)c2ccc(C)cc2)cc1	EP2 mod 72.3 (no result: HMGR II inh)
O=c1nc(SCc2ccccc2Cl)nc(-c2ccc(Cl)cc2)[nH]1	Calpain2 inh 50 (no result: HMGR II inh)
Cn1c(SCC(=O)Nc2ccccc2)nnc1-c1cccs1	none (no result: Calpain2 inh, HMGR II inh, Furin inhibitor)
COc1ccc(OC)c(C(c2nnnn2C2CCCC2)N2CCN(c3ccccc3F)CC2)c1 (stereo not drawn)	EP2 mod 65.8!, Calpain2 inh 51.1
Cc1cccc(N/N=C(\C#N)S(=O)(=O)C(C)(C)C)c1	HMGR II inh 17
O=C(CCSc1nc(-c2ccco2)cc(C(F)(F)F)n1)NC1CC1	none (no result: Calpain2 inh, HMGR II inh, Furin inhibitor)
CC(=O)[C@@]1(N=Nc2ccc(S(N)(=O)=O)cc2)CCOC1=O	PGE2 EP2 inh 116 (no result: Calpain2 inh, HMGR II inh, Furin inhibitor)
CCCCCC1C(=O)CCC1CC(=O)OC (stereo not drawn)	none (no result: Calpain2 inh, HMGR II inh, Furin inhibitor)
CC(C)c1ccc2[nH]c3nc(SCC(=O)Nc4ccc(F)cc4)nnc3c2c1	none (no result: Calpain2 inh, HMGR II inh, Furin inhibitor)
Cc1ccc(N=Nc2c(O)c(S(=O)(=O)O)cc3cc(S(=O)(=O)O)ccc23)c(C)c1	PGE2 EP2 inh 41.7 (no result: Calpain2 inh, HMGR II inh, Furin inhibitor)
CC(C)n1c(=O)oc2cc(S(=O)(=O)N3CCCC(CN4CCOCC4)C3)ccc21 (stereo not drawn)	none (no result: Calpain2 inh, HMGR II inh, Furin inhibitor)
Cc1nn2c(N3CCOCC3)c3c(nc2c1-c1cccs1)CCC3	none (no result: Calpain2 inh, HMGR II inh, PGE2 EP2 inh, Furin inhibitor)
C[N+](C)(C)c1cc2c(nn1)Nc1ccccc1S2	PGE2 EP2 inh 49 (no result: Calpain2 inh, HMGR II inh, Furin inhibitor)
COc1ccc(Cn2cc(C(=O)NCc3ccncc3)nn2)cc1	none (no result: Calpain2 inh, HMGR II inh, PGE2 EP2 inh, Furin inhibitor)
CCCCC(C)(O)C/C=C/[C@H]1[C@H](O)CC(=O)[C@@H]1CCCCCCC(=O)OC (stereo partly drawn)	EP2 mod 97
Cc1nnc(NC(=O)CSc2nnc(-c3ccoc3C)n2-c2cccc(C)c2C)s1	none (no result: Calpain2 inh, HMGR II inh, Furin inhibitor)
Cc1nc(Nc2ccccc2)sc1C(=O)c1ccccc1	Calpain2 inh 51 (no result: HMGR II inh)
CC1=NN(c2ccc([N+](=O)[O-])cc2)C(c2ccccc2)C1 (stereo not drawn)	EP2 mod 62
CCOC(=O)CSc1nc2ccccc2c(=O)n1CC1CCCC1	EP2 mod 61.6
COc1ccc(NC(=S)N2CCN(CCN3C(=O)c4cccc5cccc(c45)C3=O)CC2)cc1	Calpain2 inh 50.8
O=C(Cc1ccccc1)Nc1ccccc1Sc1ccccc1	none
Cc1occc1C(=O)N/N=C/C(Br)=C/c1ccccc1	HMGR II inh 10.0
COc1ccc(-n2c(-c3ccccc3)nc(=S)c3c2CCCC3)cc1	none (no result: PGE2 EP2 inh)
COC(=O)c1c(NC(=O)c2ccc3c(c2)OCO3)sc(C(=O)Nc2ccc(Cl)cc2)c1C	none (no result: Calpain2 inh, HMGR II inh, Furin inhibitor)
CCCC(c1nnnn1C(C)(C)C)N(CCN1CCOCC1)Cc1cc2cc(C)ccc2[nH]c1=O (stereo not drawn)	none (no result: Calpain2 inh, HMGR II inh, Furin inhibitor)
O=S(=O)(O)c1cc(S(=O)(=O)O)c2c(N=Nc3cccc4ccccc34)c(O)ccc2c1	none (no result: Calpain2 inh, HMGR II inh, Furin inhibitor)
CCCCCCCCCn1c2c(c(=N)c3c1CCC3)CCC2	Calpain2 inh 51
C=CCn1c(Cc2ccccc2)nnc1SCC(=O)Nc1ccc(OC)cc1	none (no result: Calpain2 inh, HMGR II inh, Furin inhibitor)
Cc1cccc(NC(=O)CSc2nc3sc4c(c3c(=O)[nH]2)CCCC4)c1C	PGE2 EP2 inh 45 (no result: Calpain2 inh, HMGR II inh, Furin inhibitor)
CCOC(=O)CSc1nc2cc(OCC)ccc2cc1C#N	none
Cc1ccc(C(=O)Oc2oc(-c3ccccc3)nc2C=Nc2ccc(N(C)C)cc2)cc1	PGE2 EP2 inh 42
NC(N)=N/N=C(/c1ccc(Cl)cc1)C1CC1	none (no result: Calpain2 inh, HMGR II inh, Furin inhibitor)
CN=C1NC(=O)CC(C(=O)Nc2ccc(F)c(Cl)c2)S1 (stereo not drawn)	none (no result: Calpain2 inh, HMGR II inh, Furin inhibitor)
COc1ccc2[nH]c(=O)c(CN(CCc3ccccc3)C(=O)Nc3ccccc3OC)cc2c1	none (no result: Calpain2 inh, HMGR II inh, Furin inhibitor)
Cc1ccc(N(CC(=O)NC(C)C)C(=O)CCC(=O)Nc2ccccn2)cc1C	none (no result: Calpain2 inh, HMGR II inh, Furin inhibitor)
NC(=O)C(F)(F)C12OC3C4C5CC(C6C5C3C61)C42 (stereo not drawn)	PGE2 EP2 inh 106
CNc1cc(CS(=O)c2ccccc2)nc(-c2ccccc2)n1 (stereo not drawn)	none
CC1(C)CC[C@]2(CO)[C@@H](O)C[C@]3(C)C(=CCC4[C@@]5(C)CC[C@H](O)C(C)(C)C5CC[C@]43C)[C@@H]2C1 (stereo partly drawn)	PGE2 EP2 inh 53 (no result: EP2 mod, Calpain2 inh, HMGR II inh, Furin inhibitor)
Cc1ccc(NC(=S)NC(=O)CC2CC(C)(C)OC2=O)cc1 (stereo not drawn)	HMGR II inh 28
ClC(=Nc1cccc2ccccc12)N(c1ccccc1)c1ccccc1	PGE2 EP2 inh 40 (no result: Calpain2 inh, HMGR II inh, Furin inhibitor)
O=C(Nc1ccc(OCC(F)(F)C(F)F)c(C(F)(F)F)c1)c1ccccc1O	none
CC(=O)C1=C(O)C(=O)N(CCCNCCO)C1c1ccc(Cl)cc1Cl (stereo not drawn)	none (no result: Calpain2 inh, HMGR II inh, Furin inhibitor)
Cc1ccc(-c2nc3sc(C(N)=O)c(N)c3c3c2CCCC3)cc1	none
COc1cccc(CC(=O)Nc2nc(-c3cc(OC)ccc3OC)cs2)c1	HMGR II inh 12.2
O=C(COc1ccc2ccccc2c1)NNC(=O)Cc1ccccc1	PGE2 EP2 inh 63.1
Cc1ccc(C(=O)C2=C(O)C(=O)N(Cc3ccccc3)C2c2cccnc2)o1 (stereo not drawn)	EP2 mod 61
NS(=O)(=O)c1ccc(-n2nc(C(=O)O)cc2-c2ccc(Cl)cc2)cc1	none
O=c1c2c(-c3cccs3)csc2ncn1-n1cccc1	Calpain2 inh 81
O=C(Nc1ccc(Nc2ccncc2)cc1)c1ccc(Nc2ccnc3ccc([N+](=O)[O-])cc23)cc1	Calpain2 inh 50.9 (no result: HMGR II inh)
COc1ccc(-c2nc3c4ccccc4ccn3c2CN2CCCCC2)cc1OC	EP2 mod 64 (no result: HMGR II inh)
COc1ccc2[nH]c(=O)c(CN(C(=O)Nc3ccccc3Cl)C3CCCCC3)cc2c1	none (no result: Calpain2 inh, HMGR II inh, Furin inhibitor)
CCC(NC(C)C)C(O)c1ccc(O)c2[nH]c(=O)ccc12 (stereo not drawn)	EP2 mod 78
O=C(c1ccc(Oc2ccccc2)cc1)c1nc2c(n1O)CCCC2	Calpain2 inh 75
O=C(COc1ccc2ccccc2c1)NNC(=O)Cc1cccc2ccccc12	none
CC(=O)c1cccc2c(O)c(C3=Nc4ccccc4C3=O)[nH]c12	PGE2 EP2 inh 47
CCS(=O)(=O)c1ccc(S(=O)(=O)CC)s1	Calpain2 inh 52
Cc1onc(-c2c(F)cccc2Cl)c1C(=O)ONC(=O)c1ccccc1	none (no result: HMGR II inh)
O=C1NN(c2ccc(Cl)c(Cl)c2)C(=O)/C1=C/c1cccc(OC(=O)c2cccs2)c1	none
CC(=O)N1c2ccc3ccccc3c2C(C)CC12CCCCC2 (stereo not drawn)	none
CCOC(=O)Nc1sc(C)c(C)c1C(=O)OCC	none
c1ccc(-c2ccc(-c3nccc4ccccc34)[nH]2)cc1	none (no result: HMGR II inh)
Cc1nc2ccccc2n1CC(O)COc1ccccc1Cl (stereo not drawn)	HMGR II inh 11
COc1ccc(-c2csc(NC(=O)c3ccccc3NS(=O)(=O)c3ccc(F)c(F)c3)n2)cc1	Calpain2 inh 61
N#Cc1c(N)nc2c3c(sc(=N)c2c1N)NC(=O)CC3c1ccccc1 (stereo not drawn)	none
